These results are taken from the supplement of paper PMC6555819.

Common to all, as to assay: PBM binding z-score (relative to random genomic background probes); higher = stronger binding; sequences stand for … in GC…GCGATTGACAGCGTAGAATGAAGG
Test [1] relates to FXR:RXRa (NR concentration 270 nM, RXRa partner concentration 90 nM). Put shortly: (§1)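 Regression normalization was applied to scanned fluorescence from custom Agilent 4×180K protein-binding microarrays. Before scanning, arrays were incubated 1 h with ligand-free nuclear receptor dimers, and binding was detected with antibodies against each partner (one per run). Binding z-scores use the random background probes as reference.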

The test system of test [2] is LXRa:RXRa (NR concentration 270 nM, RXRa partner concentration 90 nM). An outline of the steps: as §1
Test [3] relates to LXRa homodimer (NR concentration 270 nM). Put shortly:
as §1

Test [4] has as its system LXRb:RXRa (NR concentration 270 nM, RXRa partner concentration 90 nM). Put shortly: as §1
The subject of test [5] is LXRb homodimer (NR concentration 270 nM). Put shortly:
as §1

Test [6] has as its system PPARa:RXRa (NR concentration 270 nM, RXRa partner concentration 90 nM). Put shortly:
as §1

Test [7] relates to PPARg:RXRa (NR concentration 180 nM, RXRa partner concentration 90 nM). Put shortly: as §1
Test [8] relates to PPARg:RXRa 270nM:90nM, anti-RXR (NR concentration 270 nM, RXRa partner concentration 90 nM). An outline of the steps:
as §1

Test [9] relates to PPARg:RXRa 30nM:10nM, anti-RXR (NR concentration 30 nM, RXRa partner concentration 10 nM). Put shortly: as §1
The subject of test [10] is PPARg:RXRa 90nM:30nM, anti-RXR (NR concentration 90 nM, RXRa partner concentration 30 nM). An outline of the steps: as §1
Test [11] concerns PPARg:RXRa DBDmut IVT, anti-RXR (DBD mutation: RXRa K156A/R161A, NR concentration 270 nM, RXRa partner concentration 90 nM). An outline of the steps: as §1
For test [12], the system named is PPARg:RXRa IVT, anti-PPARg (NR concentration 270 nM, RXRa partner concentration 90 nM). An outline of the steps: as §1
In test [13] the test system is PPARg DBDmut:RXRa IVT, anti-PPARg (DBD mutation: PPARg1 K132A/R137A, NR concentration 270 nM, RXRa partner concentration 90 nM). Put shortly:
as §1

For test [14], the system named is PPARg DBDmut IVT, anti-PPARg (DBD mutation: PPARg1 K132A/R137A, NR concentration 270 nM). An outline of the steps:
as §1

Test [15] relates to PPARg homodimer (NR concentration 180 nM). An outline of the steps:
as §1

For test [16], the system named is PXR:RXRa (NR concentration 270 nM, RXRa partner concentration 90 nM). An outline of the steps:
as §1

Test [17] concerns PXR homodimer (NR concentration 270 nM). Put shortly: as §1
The test system of test [18] is RARa:RXR (NR concentration 270 nM, RXRa partner concentration 90 nM). An outline of the steps: as §1
Test [19] relates to RARa homodimer (NR concentration 270 nM). Put shortly: as §1
Test [20] relates to RARb:RXRa (NR concentration 270 nM, RXRa partner concentration 90 nM). Put shortly: as §1

With TAGCCTAGGTCATTCGGGGGCCAGTATAGAAAGC, the PBM binding z-score in test [1] is 5.41; in test [2] it was 4.7; in [3], 1.38; in [4] it was 5.3; in [5] it was 9.24; in test [6], 4.26. Also, the PBM binding z-score in [7] turned out to be 3.69; in test [8], 4.12; in [9], 1.38; in [10], 3.17; in [11] it was 2.62; in test [12], 4.33. The PBM binding z-score is 2.22 in [13]; 5 in test [14]; 1.93 in [15]; 3.84 in test [16]; 0.257 in test [17]; 3.92 in [18]. Moreover, the results for the PBM binding z-score in test [19] and in test [20] were 0.944 and 3.99, respectively.

Regarding TCTGGTTGGTCAAAGGTCACACACTCGAAATGCG, the PBM binding z-score amounted to 6.33 in test [1]; 5.91 in test [2]; 4.59 in test [3]; 5.75 in [4]; 2.86 in test [5]; 6.43 in [6]. Moreover, the PBM binding z-score turned out to be 10.3 in [7]; 9.3 in test [8]; 8.98 in test [9]; 10.5 in test [10]; 3.03 in [11]; 5.67 in [12]. Besides, the PBM binding z-score was determined as 2.56 in test [13]; 3.21 in test [14]; 7.5 in test [15]; 6.15 in [16]; 2.71 in [17]; 7.76 in [18]. In addition, the figures for the PBM binding z-score in test [19] and in [20] were 4.92 and 4.96, respectively.

CGTCAAAGTTCAACTAAGGTAACGGAAAGCACGC: the PBM binding z-score came out at 6.73 in test [1]; 6.18 in [2]; 3.33 in [3]; 4.2 in test [4]; 2.03 in test [5]; 5.27 in [6]. The PBM binding z-score in test [7] came out at 4.86; in [8], 5.75; in test [9], 1.99; in [10], 4.58; in test [11] it was 0.353; in test [12] it was 2.18. Further, the PBM binding z-score in [13] worked out at 0.489; in [14], 0.064; in test [15] it was 3.4; in test [16] it was 5.37; in [17] it was 3.68; in test [18] it was 3.89. Besides, the PBM binding z-score was determined as 1.31 in [19] and 5.45 in [20].

AGAACGAGGGCAAGGAGTTGATAGCACGGGTGGC: the PBM binding z-score in [1] was 0.193; in test [2], 0.0802; in [3] it was -0.479; in test [4], -0.441; in test [5] it was -0.879; in test [6], 1.2. The PBM binding z-score in test [7] was 1.25; in test [8] it was 1.06; in test [9] it was -0.111; in test [10], 0.543; in test [11], 2.54; in test [12], 2.09. For the same sequence, the PBM binding z-score is 1.19 in test [13]; -0.462 in test [14]; 0.0784 in test [15]; 0.742 in [16]; 1.54 in test [17]; 0.14 in [18]. The PBM binding z-score in [19] was -0.0474; in test [20], 2.15.

On to CAGCCTGGGTCAGGGCCAGTATAGGAGGAACGTT, for which the PBM binding z-score in test [1] is 0.78; in test [2], 0.261; in test [3] it was -0.628; in test [4], 0.24; in test [5], -1.02; in [6], 2.03. For the same sequence, the PBM binding z-score in [7] was 0.871; in test [8], 0.727; in test [9], -0.545; in [10], 0.0759; in [11], -0.161; in test [12], 1.32. Also, the PBM binding z-score was -1.28 in [13]; -1.68 in [14]; 0.728 in [15]; 0.109 in test [16]; -0.685 in test [17]; 0.59 in [18]. For the same sequence, the PBM binding z-score in [19] was -0.125; in test [20] it was 2.83.

As for CGAACTAGGTCATTGATAGGACAGTGAATAGTAA, the PBM binding z-score is 3.4 in [1]; 2.63 in test [2]; 0.471 in [3]; 1.82 in [4]; -0.194 in [5]; 4.38 in test [6]. Besides, the PBM binding z-score in test [7] worked out at 7.14; in test [8], 5.99; in test [9] it was 3.25; in test [10], 5.56; in test [11] it was 7.92; in [12] it was 8.26. Also, the PBM binding z-score was determined as 4.2 in test [13]; 1.01 in test [14]; 1.71 in [15]; 1.43 in [16]; 0.351 in [17]; 1.93 in test [18]. The PBM binding z-score in [19] stood at 0.346; in test [20] it was 3.4.

TGAATGAGGTTAAAGATCAGGGGACGTGGCGTCG: the PBM binding z-score is 3.07 in test [1]; 2.68 in test [2]; -0.153 in [3]; 1.66 in [4]; 1.09 in [5]; 4.35 in test [6]. In addition, the PBM binding z-score in test [7] was determined as 5.2; in test [8], 6.37; in test [9], 5.28; in test [10] it was 6.61; in test [11] it was 2.48; in [12], 3.35. Also, the PBM binding z-score in test [13] was 1.21; in [14] it was 0.582; in test [15] it was 1.75; in test [16], 1.7; in [17] it was -0.086; in test [18], 3.31. For the same sequence, the PBM binding z-score in [19] is 0.0279; in test [20], 2.11.
